Calls of active or inactive are those of the source. Rule for the calls: active = hit-call score of the fitted dose curve at least 0.9, where 1 is the maximum; inactive = score below 0.9.
Tests used:
Details in all cases: mRNA level, 48 h; actives raise or lower the signal
[1] = read-out: Protein phosphatase 2A (PPP2R4), PTPA (gene 5524); test: LTEA_HepaRG_PPP2R4: Life Technologies and Expression Analysis (LTEA) Assay for Protein phosphatase 2A (PPP2R4) using HepaRG (AID 2283522)
In short: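 HepaRG, 48 h exposure, 8-pt half-log series from 100 uM, 0.5% DMSO vehicle, duplicates. Readout: PPP2R4 mRNA, Fluidigm qRT-PCR, housekeeping-normalized. Bidirectional curve fit vs DMSO baseline.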

[2] = read-out: Phosphatase and tensin (PTEN), PTEN (gene 5728); test: LTEA_HepaRG_PTEN: Life Technologies and Expression Analysis (LTEA) Assay for Phosphatase and tensin (PTEN) using HepaRG (AID 2283523)
In short: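 Expression of PTEN is quantified in the human liver line HepaRG following two days of dosing (top concentration 100 uM, half-log dilutions, 0.5% DMSO). Values derive from bidirectional curve fitting relative to DMSO controls.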

[3] = read-out: solute carrier (SLC22A1), SLC22A1 (gene 6580); test: LTEA_HepaRG_SLC22A1: Life Technologies and Expression Analysis (LTEA) Assay for solute carrier (SLC22A1) using HepaRG (AID 2283524);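 for AC50: differentiated human HepaRG liver cells in serum-free induction medium; TaqMan qRT-PCR normalized to ACTB GAPDH and POLR2A housekeeping genes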
In short: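 Transcript induction or suppression of SLC22A1 in human HepaRG cultures is scored after 48 h chemical treatment, with DMSO (0.5%) as baseline for bidirectional fitting. Concentrations span eight half-log points topping at 100 uM.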

[4] = read-out: Pyruvate Dehydrogenase Kinase 4 (PDK4), PDK4 (gene 5166); test: LTEA_HepaRG_PDK4: Life Technologies and Expression Analysis (LTEA) Assay for Pyruvate Dehydrogenase Kinase 4 (PDK4) using HepaRG (AID 2283525)
In short: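 Eight-point, half-log concentration series (max 100 uM, 0.5% DMSO) applied to differentiated HepaRG cells for 48 h in duplicate. Endpoint: PDK4 mRNA induction or repression by qRT-PCR against DMSO baseline.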

[5] = read-out: NAD(P)H dehydrogenase [quinone] 1 (NQO1), NQO1 (gene 1728); test: LTEA_HepaRG_NQO1: Life Technologies and Expression Analysis (LTEA) Assay for NAD(P)H dehydrogenase [quinone] 1 (NQO1) using HepaRG (AID 2283526)
In short: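 qRT-PCR read-out (Fluidigm TaqMan), normalized to three housekeeping genes, after 48 h chemical exposure of HepaRG cells. Concentrations: eight points, top 100 uM, half-log steps, 0.5% DMSO vehicle. Gain or loss of signal fitted relative to DMSO.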

[6] = read-out: Nuclear factor erythroid 2-related factor 2 (Homo sapiens) (UniProt Q16236); test: LTEA_HepaRG_NFE2L2: Life Technologies and Expression Analysis (LTEA) Assay for Nuclear factor erythroid 2-related factor 2 (NFE2L2) Transcription Factor using HepaRG (AID 2283527)
In short: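 Human liver HepaRG line treated in duplicate for 48 h with an eight-point series topping at 100 uM. Gene expression of NFE2L2 by qRT-PCR, bidirectionally fitted against the vehicle control.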

[7] = read-out: succinate dehydrogenase complex iron sulfur subunit B (SDHB), SDHB (gene 6390); test: LTEA_HepaRG_SDHB: Life Technologies and Expression Analysis (LTEA) Assay for succinate dehydrogenase complex iron sulfur subunit B (SDHB) using HepaRG (AID 2283528)
In short: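 HepaRG cells (~100,000/well, plated 48 h) exposed in duplicate for 48 h in serum-free induction medium to 8-point half-log series from 100 uM in 0.5% DMSO; mRNA by qRT-PCR normalised to ACTB, GAPDH, POLR2A; bidirectional fit versus DMSO.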

[8] = read-out: Signal transducer and activator of transcription 3 (Homo sapiens) (UniProt P40763); test: LTEA_HepaRG_STAT3: Life Technologies and Expression Analysis (LTEA) Assay for Signal transducer and activator of transcription (STAT3) using HepaRG (AID 2283529)
In short: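 In this transcriptional endpoint, HepaRG cultures receive test chemicals at up to 100 uM for 48 h, tested in duplicate. STAT3 mRNA is normalized to ACTB, GAPDH and POLR2A.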

[9] = read-out: solute carrier (SLCO1B1), SLCO1B1 (gene 10599); test: LTEA_HepaRG_SLCO1B1: Life Technologies and Expression Analysis (LTEA) Assay for solute carrier (SLCO1B1) using HepaRG (AID 2283530)
In short: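 Human HepaRG cultures treated for 48 h with an eight-concentration half-log series topping at 100 uM; SLCO1B1 measured by qRT-PCR and fitted bidirectionally relative to DMSO.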

[10] = read-out: sulfotransferase 2A1 (SULT2A1), SULT2A1 (gene 6822); test: LTEA_HepaRG_SULT2A1: Life Technologies and Expression Analysis (LTEA) Assay for sulfotransferase 2A1 (SULT2A1) using HepaRG (AID 2283531)
In short: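 Gene-expression endpoint in a human liver cell line: SULT2A1 mRNA change after 48 h chemical treatment, curves fitted in both directions relative to 0.5% DMSO vehicle. Concentrations spanned eight half-log steps from 100 uM.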

Measured: AC50

Signal transducer and activator of transcription 3 (Homo sapiens), sequence (P40763 whole entry, looked up): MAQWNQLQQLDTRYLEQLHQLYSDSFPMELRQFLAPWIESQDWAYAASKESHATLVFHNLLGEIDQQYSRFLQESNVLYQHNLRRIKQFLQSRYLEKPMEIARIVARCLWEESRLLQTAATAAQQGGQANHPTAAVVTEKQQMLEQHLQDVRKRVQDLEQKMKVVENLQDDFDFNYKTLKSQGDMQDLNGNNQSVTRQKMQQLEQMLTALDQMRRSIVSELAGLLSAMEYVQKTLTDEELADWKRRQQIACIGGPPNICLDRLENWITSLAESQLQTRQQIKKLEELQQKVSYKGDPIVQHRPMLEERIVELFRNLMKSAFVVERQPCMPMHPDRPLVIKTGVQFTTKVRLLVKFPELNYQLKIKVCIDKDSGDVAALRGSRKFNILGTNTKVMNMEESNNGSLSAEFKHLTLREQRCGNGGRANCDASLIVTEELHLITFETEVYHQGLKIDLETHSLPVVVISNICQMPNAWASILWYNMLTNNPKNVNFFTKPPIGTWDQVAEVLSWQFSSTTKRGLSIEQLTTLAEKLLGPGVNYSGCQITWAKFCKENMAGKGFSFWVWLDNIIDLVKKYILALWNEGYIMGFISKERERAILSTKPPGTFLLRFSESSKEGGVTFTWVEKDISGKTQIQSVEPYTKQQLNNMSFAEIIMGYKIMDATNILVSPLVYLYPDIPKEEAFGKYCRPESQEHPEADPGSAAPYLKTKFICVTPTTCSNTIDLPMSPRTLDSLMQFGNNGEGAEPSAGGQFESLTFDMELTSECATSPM
Nuclear factor erythroid 2-related factor 2 (Homo sapiens), sequence (Q16236 whole entry, looked up): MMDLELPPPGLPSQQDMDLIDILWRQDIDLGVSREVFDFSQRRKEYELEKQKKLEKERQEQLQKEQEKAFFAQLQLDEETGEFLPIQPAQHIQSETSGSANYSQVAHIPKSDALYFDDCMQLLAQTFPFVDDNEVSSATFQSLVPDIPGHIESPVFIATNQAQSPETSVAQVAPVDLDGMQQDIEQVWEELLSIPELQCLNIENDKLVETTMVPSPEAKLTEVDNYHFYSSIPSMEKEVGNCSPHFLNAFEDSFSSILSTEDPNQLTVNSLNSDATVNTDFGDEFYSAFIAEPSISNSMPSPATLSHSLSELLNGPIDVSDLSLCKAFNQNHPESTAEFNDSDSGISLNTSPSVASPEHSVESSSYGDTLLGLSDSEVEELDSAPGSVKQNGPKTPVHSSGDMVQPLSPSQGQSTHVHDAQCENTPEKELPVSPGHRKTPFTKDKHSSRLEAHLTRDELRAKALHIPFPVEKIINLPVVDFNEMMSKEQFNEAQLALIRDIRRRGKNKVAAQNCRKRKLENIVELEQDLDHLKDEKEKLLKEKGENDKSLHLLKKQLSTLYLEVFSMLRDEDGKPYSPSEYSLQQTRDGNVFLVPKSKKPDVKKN

CCO[Si](CCCNC(N)=O)(OCC)OCC
inactive: all assays above

COCC(C)OCC(C)OCC(C)O (centres undefined)
inactive: all assays above

CN1C(=O)N(c2ccccc2Br)Cc2cnc(Nc3ccc4c(c3)OCC(CO)O4)nc21 (centres undefined)
active: [3] 35.2 µM | [4] 50 µM | [7] 12.2 µM | [8] 50 µM | [9] 80.9 µM | [10] 81.1 µM
inactive: [1] | [2] | [5] | [6]

CN(C)c1ccc(C(=C2C=CC(=[N+](C)C)C=C2)c2ccc(N(C)C)cc2)cc1
active: [1] 12.9 µM | [2] 26.1 µM | [3] 3.62 µM | [4] 32.4 µM | [5] 5 µM | [6] 12.7 µM | [7] 11.1 µM | [8] 39.3 µM | [9] 4.64 µM | [10] 3.54 µM

Oc1ccccc1
inactive: all assays above

CC(O)CC(C)(C)O (centres undefined)
inactive: all assays above

C[C@]12CC[C@@H]3c4ccc(O)cc4CC[C@H]3[C@@H]1CC[C@H]2O
active: [3] 71.1 µM | [9] 77.5 µM | [10] 6.71 µM
inactive: all other assays above

Cc1oc2c(NC(=O)c3c(Cl)cccc3Cl)cccc2c1C(C)(C)O
active: [3] 50 µM | [4] 14.9 µM | [6] 79 µM | [9] 54 µM | [10] 68.1 µM
inactive: [1] | [2] | [5] | [7] | [8]

CN(C)C(=O)C1(N2CCCCC2)CCN(CC[C@@]2(c3ccc(Cl)c(Cl)c3)CN(C(=O)c3ccccc3)CCO2)CC1
active: [1] 27.2 µM | [3] 27.6 µM | [6] 47.2 µM | [7] 22.5 µM | [8] 47.2 µM | [9] 23.1 µM | [10] 23.3 µM
inactive: [2] | [4] | [5]

CCCCCCCCOC(=O)c1cc(O)c(O)c(O)c1
inactive: all assays above

CC1=CC(=O)/C(=C(/C)O)C(=O)O1
inactive: all assays above

Cc1ccc2oc(CN(Cc3ccccc3)C(=O)Nc3c(F)cc(F)cc3F)c(-c3ccc(Cl)cc3)c2c1
active: [3] 44.2 µM
inactive: all other assays above

CCCCOC(=O)c1ccc(O)cc1
inactive: all assays above

COc1cccc([C@H](O)C2CCN(CCc3ccc(F)cc3)CC2)c1OC
not listed: [8]
inactive: all other assays above

CC/C(=C(/CC)c1ccc(O)cc1)c1ccc(O)cc1
active: [1] 85.4 µM | [2] 93.8 µM | [3] 75.7 µM | [4] 80.1 µM | [6] 89.9 µM | [7] 50 µM | [8] 90.8 µM | [10] 93.7 µM
inactive: [5] | [9]

CCCCCCCC[Si](OCC)(OCC)OCC
inactive: all assays above

O=C(O)c1ccccc1-n1cc(C(=O)O)c(=O)c2cc(Nc3c(F)cc(F)cc3Cl)c(Cl)cc21
inactive: all assays above

NC(=O)c1nc(-c2cccc(-c3cc(F)ccc3OCC(F)(F)C(F)(F)F)c2)n[nH]1
active: [2] 80.5 µM | [3] 15.8 µM | [5] 78.2 µM
not listed: [8]
inactive: all other assays above

CCCCCCCCOc1ccc(C(=O)c2ccccc2)c(O)c1
inactive: all assays above

O=C1CCC(C2CCCCC2)CC1
inactive: [8]

Reference: PubChem BioAssay (EPA / NIEHS)
